Laboratory results as given in PubChem BioAssay (EPA / NIEHS).
Calls of active or inactive are those of the source. The calls were made as follows: active = hit-call score of the fitted dose curve at least 0.9, where 1 is the maximum; inactive = score below 0.9.

Assays:
[1] = ATG_CRE_CIS: Attagene CIS-FACTORIAL HepG2 Assay for human cAMP Responsive Element (CRE) binding protein 3 (AID 2282926); details: HepG2 CRE cis-reporter, Attagene multiplexed mRNA; actives raise or lower the signal
Summary of the method: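 Cells carrying cis-regulated reporter constructs respond through their own endogenous factors. After 24 h treatment, RNA is reverse-transcribed, amplified, labelled and sized by capillary electrophoresis; up- and down-regulation are both scored against vehicle.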

[2] = ATG_DR4_LXR_CIS: Attagene CIS-FACTORIAL HepG2 Assay for human Liver X Receptor (LXR), DR4 submotif (AID 2282929); details: HepG2 Attagene DR4 cis-reporter, mRNA transcription; actives raise or lower the signal
Summary of the method: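 Readout: reporter transcript fluorescence after RT-PCR and capillary electrophoresis, fitted bidirectionally against DMSO controls. Human HepG2 liver cells carried transiently transfected multiplexed reporter constructs; endogenous transcription factor activity measured 24 h post-dosing.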

[3] = ATG_AP_1_CIS: Attagene CIS-FACTORIAL HepG2 Assay for human Activator Protein 1 (AP-1) (AID 2282931); details: HepG2 Attagene cis-factorial AP-1 reporter mRNA; actives raise or lower the signal
Summary of the method: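 Reporter transcripts were measured 24 h after dosing by RT-PCR and capillary electrophoresis of fluorescent fragments. Cells: HepG2 carrying transfected cis-regulated reporter constructs reading endogenous factor activity. Gain or loss fitted against DMSO.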

[4] = ATG_AP_2_CIS: Attagene CIS-FACTORIAL HepG2 Assay for human Activator Protein 2 (AP-2) (AID 2282932); details: HepG2 AP-2 cis-reporter, Attagene transcription factor profiling; actives raise or lower the signal
Summary of the method: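 Assay in transfected HepG2 with promoter-regulated reporters, 24 h incubation after dosing. Signal is reporter mRNA fluorescence (RT-PCR, capillary electrophoresis), analysed for both increases and decreases relative to DMSO controls.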

[5] = molecular target: Transcription factor E2F1 (Homo sapiens) (UniProt Q01094); assay: ATG_E2F_CIS: Attagene CIS-FACTORIAL HepG2 Assay for human E2F Transcription Factor 1 (AID 2282935); details: HepG2 Attagene cis-reporter, E2F reporter RNA transcripts; actives raise or lower the signal
Chain of Transcription factor E2F1 (Homo sapiens) (Q01094 whole entry, looked up): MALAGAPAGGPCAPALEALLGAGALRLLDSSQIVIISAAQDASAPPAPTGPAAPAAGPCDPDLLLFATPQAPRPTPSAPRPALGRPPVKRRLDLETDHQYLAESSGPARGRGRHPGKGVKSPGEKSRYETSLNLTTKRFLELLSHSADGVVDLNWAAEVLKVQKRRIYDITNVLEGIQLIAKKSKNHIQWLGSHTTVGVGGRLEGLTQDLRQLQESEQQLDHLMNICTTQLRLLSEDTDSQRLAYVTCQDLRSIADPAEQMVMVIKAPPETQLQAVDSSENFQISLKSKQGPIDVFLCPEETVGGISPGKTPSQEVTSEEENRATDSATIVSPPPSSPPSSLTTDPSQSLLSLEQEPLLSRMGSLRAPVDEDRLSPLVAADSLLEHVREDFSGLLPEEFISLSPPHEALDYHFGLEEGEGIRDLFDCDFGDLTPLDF
Summary of the method: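 In this cis-factorial format, endogenous factor activity drives transfected reporters in HepG2; transcripts collected at 24 h are quantified by fluorescence after RT-PCR and capillary separation.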

[6] = ATG_M_61_CIS: Attagene CIS-FACTORIAL HepG2 Assay for M61 Transcription Factor (Internal Marker) (AID 2282937); details: HepG2 Attagene CIS-FACTORIAL M61 internal marker reporter; actives raise or lower the signal
Summary of the method: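 Readout: fluorescent reporter mRNA fragments resolved by capillary electrophoresis after RT-PCR. Transiently transfected human HepG2 cells carried MRTU constructs reporting endogenous TF activity; 24 h chemical exposure; gain or loss of signal fitted relative to DMSO.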

[7] = ATG_EGR_CIS: Attagene CIS-FACTORIAL HepG2 Assay for human Early Growth Response 1 (EGR1) (AID 2282938); details: HepG2 Attagene CIS-FACTORIAL EGR reporter mRNA; actives raise or lower the signal
Summary of the method: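 Read-out: fluorescent reporter-mRNA fragments resolved by capillary electrophoresis after RT-PCR, 24 h post-dose in transiently transfected HepG2. Endogenous transcription-factor activity reported via cis-element-regulated reporter units; gain or loss fitted relative to DMSO.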

[8] = ATG_M_19_CIS: Attagene CIS-FACTORIAL HepG2 Assay for M19 Transcription Factor (Internal Marker) (AID 2282939); details: HepG2 Attagene CIS-FACTORIAL M19 internal marker reporter; actives raise or lower the signal
Summary of the method: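 HepG2 cells transiently transfected with cis-regulated multiple reporter transcription units were dosed for 24 h; reporter mRNA was quantified by RT-PCR, 6-FAM primer-extension labelling, HpaI digestion and capillary electrophoresis, with bidirectional fitting against DMSO baseline.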

[9] = ATG_Ets_CIS: Attagene CIS-FACTORIAL HepG2 Assay for human Erythroblast Transformation Specific (ETS) (AID 2282941); details: HepG2 ETS cis-reporter transcription, actives raise or lower the signal
Summary of the method: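 Endogenous transcription factor activity read as reporter mRNA via RT-PCR and capillary electrophoresis, with gain or loss fitted bidirectionally against DMSO. Human HepG2 liver cells, transiently transfected CIS reporter constructs, 24 h exposure.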

[10] = molecular target: Hepatocyte nuclear factor 3-beta (Homo sapiens) (UniProt Q9Y261); assay: ATG_FoxA2_CIS: Attagene CIS-FACTORIAL HepG2 Assay for human Forkhead box A2 (FOXA2) (AID 2282942); details: HepG2 cis-reporter transcription factor activity, 24 h; actives raise or lower the signal
Chain of Hepatocyte nuclear factor 3-beta (Homo sapiens) (Q9Y261 whole entry, looked up): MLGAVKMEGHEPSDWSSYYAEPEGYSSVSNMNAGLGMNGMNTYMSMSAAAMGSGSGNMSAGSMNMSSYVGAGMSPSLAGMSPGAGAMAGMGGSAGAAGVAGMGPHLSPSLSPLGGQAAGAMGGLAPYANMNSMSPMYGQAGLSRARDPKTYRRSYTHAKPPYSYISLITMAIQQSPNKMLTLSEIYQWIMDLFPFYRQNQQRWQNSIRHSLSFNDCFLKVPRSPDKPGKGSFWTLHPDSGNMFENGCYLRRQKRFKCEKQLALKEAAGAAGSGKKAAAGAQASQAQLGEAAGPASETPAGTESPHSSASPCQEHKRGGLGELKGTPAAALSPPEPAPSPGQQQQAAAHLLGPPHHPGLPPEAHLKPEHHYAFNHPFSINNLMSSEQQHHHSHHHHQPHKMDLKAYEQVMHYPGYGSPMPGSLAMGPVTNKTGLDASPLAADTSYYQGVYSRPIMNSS
Summary of the method: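 Readout: fluorescent reporter transcripts resolved by capillary electrophoresis after RT-PCR. Transiently transfected HepG2, 24 h compound exposure, endogenous TF activity at cis promoter elements. Gain or loss of signal fitted relative to DMSO.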

[11] = ATG_GATA_CIS: Attagene CIS-FACTORIAL HepG2 Assay for human GATA Binding Protein (AID 2282944); details: HepG2 GATA cis-element reporter, Attagene multiplex mRNA; actives raise or lower the signal
Summary of the method: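 HepG2 cells transiently transfected with multiplexed cis-element reporter units reflecting endogenous transcription factor activity; reporter mRNA measured after 24 h dosing by RT-PCR, 6-FAM labeling, HpaI digestion and capillary electrophoresis. Bidirectional fitting versus DMSO baseline.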

[12] = ATG_GLI_CIS: Attagene CIS-FACTORIAL HepG2 Assay for human Zinc Finger Protein GLI1 (AID 2282945); details: HepG2, Attagene cis-factorial reporter mRNA, GLI element; actives raise or lower the signal
Summary of the method: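 HepG2 cells transiently transfected with cis-promoter multiplexed reporter units report endogenous transcription factor activity. After 24 h chemical exposure, reporter mRNA was quantified by RT-PCR, 6-FAM labelling, HpaI digestion and capillary electrophoresis, with bidirectional fitting against DMSO.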

[13] = ATG_ISRE_CIS: Attagene CIS-FACTORIAL HepG2 Assay for human Interferon Regulatory Factor 1 (IRF1) binding to an Interferon-Stimulated Response Element (ISRE) (AID 2282948); details: HepG2 ISRE cis-reporter (Attagene), mRNA transcription readout; actives raise or lower the signal
Summary of the method: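 Endogenous transcription factor activity read as reporter transcript abundance via RT-PCR and capillary electrophoresis. HepG2 cells transiently transfected, 24 h chemical exposure. Gain or loss fitted against DMSO baseline.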

[14] = ATG_M_32_CIS: Attagene CIS-FACTORIAL HepG2 Assay for M32 Transcription Factor (Internal Marker) (AID 2282949); details: HepG2 Attagene cis-factorial M32 reporter, mRNA; actives raise or lower the signal;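 also: background control marker of the multiplexed CIS panel rather than a real target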
Summary of the method: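 Using DMSO as baseline, bidirectional curve fits were applied to reporter mRNA signals. These came from transiently transfected HepG2 cells exposed for 24 h, with RNA analysed by RT-PCR, FAM primer extension, HpaI digestion and CE.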

[15] = ATG_M_06_CIS: Attagene CIS-FACTORIAL HepG2 Assay for M06 Transcription Factor (Internal Marker) (AID 2282950); details: HepG2 Attagene CIS-FACTORIAL M06 internal marker reporter; actives raise or lower the signal
Summary of the method: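 HepG2 cells transiently transfected with cis-regulated multiple reporter transcription units were exposed to chemical for 24 h; reporter mRNA was quantified by RT-PCR, 6-FAM primer labelling, HpaI digestion and capillary electrophoresis, fitted bidirectionally against DMSO.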

[16] = ATG_MRE_CIS: Attagene CIS-FACTORIAL HepG2 Assay for human Metal Responsive Element (MRE) (AID 2282954); details: HepG2 MRE cis-reporter transcription, Attagene multiplex; actives raise or lower the signal
Summary of the method: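 Readout: capillary electrophoresis of 6-FAM-labelled, HpaI-digested RT-PCR reporter products. System: HepG2 cells carrying transient multiplexed cis reporters, dosed 24 h. Analysis: bidirectional fit, DMSO baseline.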

[17] = molecular target: Paired box protein Pax-6 (Homo sapiens) (UniProt P26367); assay: ATG_Pax6_CIS: Attagene CIS-FACTORIAL HepG2 Assay for human Paired Box 6 (PAX6) (AID 2282956); details: HepG2 CIS-FACTORIAL PAX6 reporter transcription, RNA readout; actives raise or lower the signal
Chain of Paired box protein Pax-6 (Homo sapiens) (P26367 whole entry, looked up): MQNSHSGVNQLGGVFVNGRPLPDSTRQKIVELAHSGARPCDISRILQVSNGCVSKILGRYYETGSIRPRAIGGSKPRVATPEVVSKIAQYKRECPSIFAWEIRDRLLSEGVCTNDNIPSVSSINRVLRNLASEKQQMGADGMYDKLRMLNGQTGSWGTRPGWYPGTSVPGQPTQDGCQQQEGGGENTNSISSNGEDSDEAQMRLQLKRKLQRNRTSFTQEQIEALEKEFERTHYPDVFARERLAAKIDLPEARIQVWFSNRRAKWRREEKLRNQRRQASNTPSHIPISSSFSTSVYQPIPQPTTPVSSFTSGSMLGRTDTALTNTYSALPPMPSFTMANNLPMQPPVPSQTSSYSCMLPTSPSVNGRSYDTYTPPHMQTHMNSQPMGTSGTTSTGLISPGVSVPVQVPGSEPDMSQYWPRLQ
Summary of the method: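 Read-out is reporter transcript level, measured by RT-PCR with fluorescent primer extension and capillary electrophoresis after 24 h dosing of transfected HepG2 cells. Activity in either direction fitted relative to DMSO control.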

[18] = ATG_PXRE_CIS: Attagene CIS-FACTORIAL HepG2 Assay for human Pregnane X Receptor Element (PXRE) (AID 2282957); details: HepG2 Attagene CIS-FACTORIAL PXRE reporter, mRNA; actives raise or lower the signal
Summary of the method: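 Endogenous transcription factor activity in HepG2 was gauged through induction of reporter mRNA driven by a cis-regulating promoter element, sampled 24 h post-treatment. Activity was fitted in both directions against DMSO negative control.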

[19] = molecular target: Transcription factor Sp1 (Homo sapiens) (UniProt P08047); assay: ATG_Sp1_CIS: Attagene CIS-FACTORIAL HepG2 Assay for human Specificity Protein 1 (Sp1) (AID 2282961); details: HepG2 Sp1 cis-reporter transcription, actives raise or lower the signal
Chain of Transcription factor Sp1 (Homo sapiens) (P08047 whole entry, looked up): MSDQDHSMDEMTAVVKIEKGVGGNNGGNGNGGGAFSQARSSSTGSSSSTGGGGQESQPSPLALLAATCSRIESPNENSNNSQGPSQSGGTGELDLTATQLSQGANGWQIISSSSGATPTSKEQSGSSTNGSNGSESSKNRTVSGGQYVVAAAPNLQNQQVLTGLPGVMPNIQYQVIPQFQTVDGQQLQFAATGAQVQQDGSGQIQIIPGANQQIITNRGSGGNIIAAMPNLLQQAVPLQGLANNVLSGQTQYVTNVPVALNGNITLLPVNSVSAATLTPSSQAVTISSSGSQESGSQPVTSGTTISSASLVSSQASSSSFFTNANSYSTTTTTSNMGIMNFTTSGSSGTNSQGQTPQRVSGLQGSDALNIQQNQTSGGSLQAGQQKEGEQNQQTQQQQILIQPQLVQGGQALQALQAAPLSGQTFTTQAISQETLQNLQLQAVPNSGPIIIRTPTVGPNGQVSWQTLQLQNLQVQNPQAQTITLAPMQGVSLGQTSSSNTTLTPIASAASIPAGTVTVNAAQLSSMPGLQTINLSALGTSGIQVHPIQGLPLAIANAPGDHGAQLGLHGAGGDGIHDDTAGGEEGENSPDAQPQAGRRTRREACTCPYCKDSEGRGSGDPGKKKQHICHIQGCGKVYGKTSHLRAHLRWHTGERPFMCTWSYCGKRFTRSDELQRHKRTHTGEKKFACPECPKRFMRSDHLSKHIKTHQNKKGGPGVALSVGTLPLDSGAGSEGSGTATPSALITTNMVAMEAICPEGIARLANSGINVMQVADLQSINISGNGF
Summary of the method: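 Read-out: fluorescence of 6-FAM-labeled, HpaI-digested RT-PCR products separated by capillary electrophoresis. HepG2 cells carried transfected cis-element reporter units and were exposed to chemicals for 24 h; gain or loss of signal fitted relative to DMSO.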

[20] = molecular target: Signal transducer and activator of transcription 3 (Homo sapiens) (UniProt P40763); assay: ATG_STAT3_CIS: Attagene CIS-FACTORIAL HepG2 Assay for human Signal Transducer and Activator of Transcription 3 (STAT3) (AID 2282963); details: HepG2, Attagene cis-factorial STAT3 reporter transcription; actives raise or lower the signal
Chain of Signal transducer and activator of transcription 3 (Homo sapiens) (P40763 whole entry, looked up): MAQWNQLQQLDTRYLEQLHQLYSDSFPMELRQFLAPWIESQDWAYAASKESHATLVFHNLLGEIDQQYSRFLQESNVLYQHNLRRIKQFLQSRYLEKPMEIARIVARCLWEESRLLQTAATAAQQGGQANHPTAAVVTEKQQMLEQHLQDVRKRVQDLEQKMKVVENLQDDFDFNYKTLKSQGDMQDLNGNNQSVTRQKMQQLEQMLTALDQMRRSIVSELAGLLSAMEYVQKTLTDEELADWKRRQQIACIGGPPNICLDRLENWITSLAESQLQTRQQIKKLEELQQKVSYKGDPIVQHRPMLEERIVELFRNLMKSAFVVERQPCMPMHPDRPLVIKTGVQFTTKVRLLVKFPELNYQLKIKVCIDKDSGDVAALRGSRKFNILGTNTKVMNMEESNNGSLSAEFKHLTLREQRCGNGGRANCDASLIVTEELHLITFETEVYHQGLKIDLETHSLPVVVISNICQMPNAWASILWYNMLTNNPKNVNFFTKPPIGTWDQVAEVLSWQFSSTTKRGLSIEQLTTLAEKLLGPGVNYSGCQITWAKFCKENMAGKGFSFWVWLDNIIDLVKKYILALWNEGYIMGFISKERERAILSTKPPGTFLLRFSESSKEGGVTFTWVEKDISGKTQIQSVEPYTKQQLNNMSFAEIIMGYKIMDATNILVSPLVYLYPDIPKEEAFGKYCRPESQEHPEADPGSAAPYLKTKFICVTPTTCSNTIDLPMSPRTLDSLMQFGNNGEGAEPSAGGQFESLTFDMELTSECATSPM
Summary of the method: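 Uses human liver HepG2 transiently carrying cis-regulated reporter transcription units. Following 24 h dosing, reporter mRNA induction was detected by RT-PCR and capillary electrophoresis, analysed bidirectionally versus DMSO.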

Measured: AC50

CC1CCC(=O)O1 (stereo not given)
inactive: all assays above

CCOC(=O)C1OC1(C)c1ccccc1 (stereo not given)
active: [18] 100 µM
inactive: all other assays above

O=P(O)(Oc1ccccc1)Oc1ccccc1
active: [18] 74.2 µM
inactive: all other assays above

C[C@]12CC[C@H](O)C[C@H]1CC[C@@H]1[C@@H]2C[C@@H](O)[C@]2(C)[C@@H](C3=CC(=O)OC3)CC[C@]12O
active: [1] 3.11 µM | [3] 3.46 µM | [4] 0.865 µM | [7] 2.68 µM | [9] 8.76 µM | [11] 7.98 µM | [13] 13.8 µM | [16] 2.73 µM | [17] 0.513 µM | [18] 1.87 µM | [19] 1.28 µM
inactive: [2] | [5] | [6] | [8] | [10] | [12] | [14] | [15] | [20]

C[N+](=O)[O-]
inactive: all assays above

O=S(=O)(c1ccccc1)c1ccccc1
active: [18] 20.1 µM
inactive: all other assays above
